Results from PubChem BioAssay (NCATS).
Records with an inconclusive call do not appear. Values without a mark were called inactive. Calls of active or inactive are those of the source. The call rests on the fitted dose curve; in most records, active means well fitted inhibition curve with a large enough effect; inconclusive means small, poorly fitted or top-dose-only effect; inactive means flat fitted curve, though single readings scatter.

biological target: Glutathione peroxidase 1 (Homo sapiens) (UniProt P07203); test: Primary qHTS Assay for Inhibitors of Recombinant Selenoprotein Glutathione Peroxidase 1 (GPX1) (AID 1845191); details: recombinant GPX1, GR-coupled NADPH fluorescence, 15 min; series mostly up to 48.8 µM; activity, negative = inhibition: at the top concentration; further: potency means the concentration at half of the fitted maximal effect
Sequence (P07203 whole entry, looked up): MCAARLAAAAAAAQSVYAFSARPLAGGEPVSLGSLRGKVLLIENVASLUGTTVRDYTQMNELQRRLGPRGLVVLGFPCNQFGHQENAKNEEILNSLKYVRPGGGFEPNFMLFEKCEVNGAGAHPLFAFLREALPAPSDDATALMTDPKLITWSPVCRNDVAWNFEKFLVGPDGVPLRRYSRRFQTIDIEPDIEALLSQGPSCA
Summary of the method: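 GR-coupled readout: NADPH consumption tracked by fluorescence, ex 340/em 450 nm, at t=0 and after 15 min at RT. Final mix 10 nM GPX1, 1 mM GSH, 0.5 mM CHP, 0.5 mM NADPH, 100 nM GR, 0.01% BSA, following 30 min enzyme–compound preincubation.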
Further: nearly all actives have a fitted effect of over 65% in size.
On the % scale 0 is the no-effect control and ±100 the full control effect.

SMILES | activity, negative = inhibition | outcome | Potency
C/C=C(/C)C1C=CC2CC(C)CC(C)C2C1/C(O)=C1\C(=O)NC(CC(C)(O)C(=O)O)C1=O (stereo unspecified) | -13.7% [at 27.7 µM] |  | 
COc1ccc2c3c4n(c2c1)[C@@H](C=C(C)C)OOC(C)(C)C[C@@H]4N1C(=O)[C@@H]2CCCN2C(=O)[C@]1(O)[C@H]3OCC=C(C)C | 3.03% [at 27.7 µM] |  | 
CC1=CC2/C=C(\C)CCCC(O)/C=C/C(=O)OC23C(=O)NC(CC(C)C)C3C1C (stereo unspecified) | -0.498% [at 27.7 µM] |  | 
C=CC(C)(C)c1[nH]c2c(CC=C(C)C)cc(CC=C(C)C)cc2c1C[C@@H]1NC(=O)[C@H](C)NC1=O | -5.93% |  | 
COc1cc(O)c2c(c1)/C=C/C[C@@H](O)[C@@H](O)C(=O)CCC[C@H](C)OC2=O |  | inactive [at 27.7 µM] | 
CC(=O)O[C@H]1CC[C@H]2[C@@H]3CC[C@H]4CC(=O)C=C(C)[C@]4(C)[C@H]3CC[C@]12C | -8.07% |  | 
COc1cc(N2CCN(C)CC2)ccc1N | -13.8% |  | 
COCC(C(=O)OC1CC2CCC(C1)N2C)c1ccccc1 (stereo unspecified) | -6.2% |  | 
N#CC(O[C@@H]1O[C@H](CO)[C@@H](O)[C@H](O)[C@H]1O)c1ccccc1 (stereo partly specified) | 0.866% |  | 
CC[C@H]1C2CC3[C@@H]4N(C)c5ccccc5[C@]45C[C@@H]([C@H]2[C@H]5O)N3[C@H]1O |  | inactive [at 27.7 µM] | 
NC(=O)c1ncn2c1CN=C(c1ccccc1Br)c1cc(F)ccc1-2 | -13.1% |  | 
Cc1c(N2C(=O)[C@@H]3[C@H](O)CCN3C2=O)ccc(C#N)c1Cl | 0.369% |  | 
CC(=O)O[C@@H]1[C@H]2CC[C@H]3[C@@](C)(O)[C@@H]4C[C@H](O)C(C)(C)[C@@]4(O)[C@H](O)C[C@@]13C[C@@]2(C)O | -7.35% [at 27.7 µM] |  | 
CC(=O)N1N=C(c2ccc(N)cc2)c2cc3c(cc2C[C@H]1C)OCO3 |  | inactive | 
COC(=O)[C@]12CCCC(C)(C)C1CCc1cc(C(C)C)c(O)c(O)c12 (stereo partly specified) | -12.2% [at 27.7 µM] |  | 
COc1ccc(CN(C(=O)[C@@H](N)Cc2c(C)cc(C(N)=O)cc2C)[C@@H](C)c2ncc(-c3ccccc3)[nH]2)cc1C(=O)O |  | inactive | 
C=CC/C=C\C/C=C\CCCCCCCc1cc(O)cc(O)c1 | -9.32% [at 27.7 µM] |  | 

SMILES | activity, negative = inhibition | outcome | Potency
COC(=O)CC1CC2(C(=O)c3c(O)cccc3C2(O)C(=O)OC)C(C)O1 (stereo unspecified) |  | inactive [at 27.7 µM] | 
c1cncc(OC[C@@H]2CCN2)c1 |  | inactive | 
Cc1c(Cl)c(OCC(=O)N2CCN(C)CC2)nc2sc(C(=O)NC3CC3)c(N)c12 | -20.1% |  | 
CN1CCc2cc3c(cc2C1C1OC(=O)c2c1ccc1c2OCO1)OCO3 (stereo unspecified) | -7.13% [at 27.7 µM] |  | 
C#CCO[C@H]1CN2CCC1CC2 | -6.02% |  | 
CC1CCCC(O)CC(=O)Cc2cc(O)cc(O)c2C(=O)O1 (stereo unspecified) | -10.4% [at 27.7 µM] |  | 
COc1ccsc1CNCC[C@@]1(c2ccccn2)CCOC2(CCCC2)C1 |  | inactive | 
C1=C(c2cnc[nH]2)c2ccsc2CC1 |  |  | 20.2 µM (active)
CC1=CC2(O)/C=C/C(C)(O)C(O)C(O)/C=C/C(=O)OC23C(=O)NC(CC(C)C)C3C1C (stereo unspecified) | -9.56% [at 27.7 µM] |  | 
C/C=C1/CN2CC[C@]34C(=Nc5ccc(OC)cc53)C2C[C@@H]1C4(CO)C(=O)OC (stereo partly specified) |  | inactive [at 27.7 µM] | 
Cc1cccc(NC(=O)N[C@H]2CN(C)c3ccccc3C(c3ccccc3)=N2)c1 | 2.37% |  | 
CO[C@@H]1[C@H](O)[C@@H](O[C@@H]2C[C@H]3CC[C@@H]4C(CC[C@]5(C)[C@@H](C6=CC(=O)OC6)CC[C@]45O)[C@@]3(C)[C@H](O)C2)O[C@H](C)[C@@H]1O (stereo partly specified) | -5.18% [at 27.7 µM] |  | 
C[C@]12CCC(=O)C=C1CC[C@@H]1[C@@H]2[C@@H](O)C[C@]2(C)C(=O)CC[C@@H]12 | 2.15% |  | 
CCC(C)(O)C1(C(=O)O)COC(=O)C1 (stereo unspecified) |  | inactive | 
COC(=O)C1=COC(C)C2CN3CCC4(C(=O)Nc5ccccc54)C3CC12 (stereo unspecified) | -10.3% [at 27.7 µM] |  | 
O=C1N[C@@H](Cc2ccccc2)CN2CCCC[C@@H]12 | 2.47% |  | 
CN1C(=O)CN=C(c2ccccc2Cl)c2cc(Cl)ccc21 | -9.16% |  | 

biological target: Phospholipid hydroperoxide glutathione peroxidase GPX4 (Homo sapiens) (UniProt P36969); test: Primary qHTS Assay for Inhibitors of Recombinant Selenoprotein Glutathione Peroxidase 4 (GPX4) (AID 1845192); details: recombinant GPX4, GR-coupled NADPH fluorescence, 15 min; series mostly up to 50 µM; activity change, negative = inhibition: at the top concentration
Sequence (P36969 whole entry, looked up): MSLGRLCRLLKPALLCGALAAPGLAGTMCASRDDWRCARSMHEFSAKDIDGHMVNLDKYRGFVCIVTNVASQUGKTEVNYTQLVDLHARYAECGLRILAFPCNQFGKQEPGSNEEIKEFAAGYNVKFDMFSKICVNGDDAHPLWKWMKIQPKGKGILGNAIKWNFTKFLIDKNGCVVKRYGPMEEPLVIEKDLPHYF
Summary of the method: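 Steps: GPX4 plus compound, 30 min RT; add GR/GSH/NADPH master mix; start with cumene hydroperoxide; read 340/450 nm fluorescence at 0 and 15 min. Finals were 200 nM GPX4, 1 mM GSH, 0.5 mM CHP, 0.5 mM NADPH, 100 nM GR.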

SMILES | activity change, negative = inhibition | outcome
C/C=C(/C)C1C=CC2CC(C)CC(C)C2C1/C(O)=C1\C(=O)NC(CC(C)(O)C(=O)O)C1=O (stereo unspecified) | -0.758% [at 27.8 µM] | 
CS[C@]1(CO)C(=O)N2[C@H]3C(=CC=C[C@@H]3O)C[C@@]2(SC)C(=O)N1C | -4.77% [at 27.8 µM] | 
COc1ccc2c3c4n(c2c1)[C@@H](C=C(C)C)OOC(C)(C)C[C@@H]4N1C(=O)[C@@H]2CCCN2C(=O)[C@]1(O)[C@H]3OCC=C(C)C | -23.8% [at 27.8 µM] | 
CC1=CC2/C=C(\C)CCCC(O)/C=C/C(=O)OC23C(=O)NC(CC(C)C)C3C1C (stereo unspecified) | -7.89% [at 27.8 µM] | 
COc1cc(O)c2c(c1)/C=C/C[C@@H](O)[C@@H](O)C(=O)CCC[C@H](C)OC2=O | -14.6% [at 27.8 µM] | 
CC(=O)O[C@H]1CC[C@H]2[C@@H]3CC[C@H]4CC(=O)C=C(C)[C@]4(C)[C@H]3CC[C@]12C | -10.5% | 
COc1cc(N2CCN(C)CC2)ccc1N | -33.9% | 
COCC(C(=O)OC1CC2CCC(C1)N2C)c1ccccc1 (stereo unspecified) | -2.84% | 
N#CC(O[C@@H]1O[C@H](CO)[C@@H](O)[C@H](O)[C@H]1O)c1ccccc1 (stereo partly specified) |  | inactive
CC[C@H]1C2CC3[C@@H]4N(C)c5ccccc5[C@]45C[C@@H]([C@H]2[C@H]5O)N3[C@H]1O | -4.61% [at 27.8 µM] | 
NC(=O)c1ncn2c1CN=C(c1ccccc1Br)c1cc(F)ccc1-2 | -5.19% | 
Cc1c(N2C(=O)[C@@H]3[C@H](O)CCN3C2=O)ccc(C#N)c1Cl | 6.4% | 
CC(=O)O[C@@H]1[C@H]2CC[C@H]3[C@@](C)(O)[C@@H]4C[C@H](O)C(C)(C)[C@@]4(O)[C@H](O)C[C@@]13C[C@@]2(C)O | 0.696% [at 27.8 µM] | 
COC(=O)[C@]12CCCC(C)(C)C1CCc1cc(C(C)C)c(O)c(O)c12 (stereo partly specified) | -16.7% [at 27.8 µM] | 
C=CC/C=C\C/C=C\CCCCCCCc1cc(O)cc(O)c1 | -27.7% [at 27.8 µM] | 
CN1C2CCC1CC(OC(=O)N1Cc3ccccc3NC1=O)C2 (stereo unspecified) | 17.5% | 

SMILES | activity change, negative = inhibition | outcome
c1cncc(OC[C@@H]2CCN2)c1 | 5.14% | 
Cc1c(Cl)c(OCC(=O)N2CCN(C)CC2)nc2sc(C(=O)NC3CC3)c(N)c12 | -6.93% | 
CN1CCc2cc3c(cc2C1C1OC(=O)c2c1ccc1c2OCO1)OCO3 (stereo unspecified) | 1.81% [at 27.8 µM] | 
C#CCO[C@H]1CN2CCC1CC2 | -12.9% | 
CC1CCCC(O)CC(=O)Cc2cc(O)cc(O)c2C(=O)O1 (stereo unspecified) |  | inactive [at 27.8 µM]
C1=C(c2cnc[nH]2)c2ccsc2CC1 | -6.42% | 
CC1=CC2(O)/C=C/C(C)(O)C(O)C(O)/C=C/C(=O)OC23C(=O)NC(CC(C)C)C3C1C (stereo unspecified) | -9.24% [at 27.8 µM] | 
C/C=C1/CN2CC[C@]34C(=Nc5ccc(OC)cc53)C2C[C@@H]1C4(CO)C(=O)OC (stereo partly specified) | -13% [at 27.8 µM] | 
Oc1ccc2c3c1O[C@H]1c4[nH]c5c(N=C=S)cccc5c4C[C@@]4(O)[C@@H](C2)N(CC2CC2)CC[C@]314 | -28.5% | 
CO[C@@H]1[C@H](O)[C@@H](O[C@@H]2C[C@H]3CC[C@@H]4C(CC[C@]5(C)[C@@H](C6=CC(=O)OC6)CC[C@]45O)[C@@]3(C)[C@H](O)C2)O[C@H](C)[C@@H]1O (stereo partly specified) | -0.441% [at 27.8 µM] | 
C[C@@H]1CCC/C=C/[C@H]2C[C@@H](O)C[C@@H]2[C@@H](O)/C=C/C(=O)O1 | -3.67% | 
C[C@]12CCC(=O)C=C1CC[C@@H]1[C@@H]2[C@@H](O)C[C@]2(C)C(=O)CC[C@@H]12 | -4.06% | 
CCC(C)(O)C1(C(=O)O)COC(=O)C1 (stereo unspecified) | -1.54% | 
COC(=O)C1=COC(C)C2CN3CCC4(C(=O)Nc5ccccc54)C3CC12 (stereo unspecified) | -5.56% [at 27.8 µM] | 
CC1(C)C(=O)N(c2ccc(C#N)c(C(F)(F)F)c2)C(=O)N1CCCCO | 5.86% | 
O=C1N[C@@H](Cc2ccccc2)CN2CCCC[C@@H]12 | -4.89% | 
